23 molecules from PubChem BioAssay (Tox21) can be followed below.

Results filed as inconclusive are left out. Unmarked numbers belong to inactive results. Calls of active or inactive are those of the source. Calls come from the whole dose curve; as a rule, active = well fitted curve in the direction sought with a large enough effect in the repeat runs; inconclusive = weak or mixed curves; inactive = no such curve, though single readings can be large; an effect the other way counts as inactive or inconclusive.

A short description of assay [1]: A CellTox Green Cytotoxicity Assay to monitor cytotoxicity in HEK293 cells - 40 hour (AID 1224871). Note: nearly all actives have a fitted effect of over 45% in size. Note: potency is the fitted concentration of half-maximal effect. The method, boiled down:
(§1)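 Nonlytic real-time cytotoxicity: HEK293 + CellTox Green reagent plated, 5 h preincubation, pintool compound addition (23 nL in DMSO), 37 C for 40 h, fluorescence measured at successive time points.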

A short description of assay [2]: qHTS RealTime-Glo MT Cell Viability Assay in HEK293 cells - 16 hour (AID 1224872). For activity change, negative = cytotoxicity: top concentration of the series differs between compounds. Note: nearly all actives have a fitted effect of over 50% in size. Note: potency is the fitted concentration of half-maximal effect. The method, boiled down: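 Luminescence generated by NanoLuc from substrate produced by living HEK293 cells served as the viability signal. Each value reflects the reading at its stated time point during continuous 40 h compound exposure at 37 C.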
(In general: qHTS replaces the single test concentration by a dilution series.)

A short description of assay [3]: qHTS RealTime-Glo MT Cell Viability Assay in HepG2 cells - 8 hour (AID 1224873). Note: nearly all actives have a fitted effect of over 55% in size. The procedure, abridged: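 HepG2 cells mixed with RealTime-Glo MT reagents (NanoLuc plus cell-permeant prosubstrate) were seeded at 600 cells/well, incubated 5 h at 37 C/5% CO2, then pinned with compounds in DMSO; nonlytic luminescence tracked viability during 40 h treatment.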
Assay [4] is described as follows: qHTS RealTime-Glo MT Cell Viability Assay in HEK293 cells - 40 hour (AID 1224874). Note: nearly all actives have a fitted effect of over 50% in size. Note: potency is the fitted concentration of half-maximal effect. To be noted: RealTime-Glo luminescence; max response: active compounds read low. The method, boiled down:
(§2)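 Cells were seeded together with NanoLuc luciferase and a prosubstrate that viable cells reduce to a luciferase substrate. After a 5 h incubation at 37 C/5% CO2, compounds were added and luminescence was measured repeatedly during 40 h of treatment.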

Assay [5] is described as follows: A CellTox Green Cytotoxicity Assay to monitor cytotoxicity in HEK293 cells - 24 hour (AID 1224875). For activity change: series mostly up to about 77 µM. Note: nearly all actives have a fitted effect of over 45% in size. Note: potency is the fitted concentration of half-maximal effect. The method, boiled down:
as §1

A short description of assay [6]: A CellTox Green Cytotoxicity Assay to monitor cytotoxicity in HepG2 cells - 16 hour (AID 1224876). Note: nearly all actives have a fitted effect of over 45% in size. The procedure, abridged: (§3)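 Read-out is fluorescence of a cyanine dye excluded from live cells that stains DNA of dead HepG2 cells, with signal proportional to cytotoxicity. Plates were read at 0, 8, 16, 24, 32 and 40 h after compound addition.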
A short description of assay [7]: qHTS RealTime-Glo MT Cell Viability Assay in HepG2 cells - 32 hour (AID 1224877). Note: nearly all actives have a fitted effect of over 55% in size. The method, boiled down: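 Tox21 10K library screened in qHTS format on HepG2 cells carrying RealTime-Glo reagents. Compounds were added after a 5 h preincubation, and the luminescent signal from continuous culture was measured repeatedly during 40 h treatment.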
Assay [8] in a line: A CellTox Green Cytotoxicity Assay to monitor cytotoxicity in HepG2 cells - 24 hour (AID 1224878). Note: nearly all actives have a fitted effect of over 45% in size. Note: potency is the fitted concentration of half-maximal effect. The method, boiled down: as §3
A short description of assay [9]: qHTS RealTime-Glo MT Cell Viability Assay in HEK293 cells - 0 hour (AID 1224880). The method, boiled down:
as §2

Assay [10] in a line: A CellTox Green Cytotoxicity Assay to monitor cytotoxicity in HepG2 cells - 40 hour (AID 1224879). Note: nearly all actives have a fitted effect of over 40% in size. Note: potency is the fitted concentration of half-maximal effect. The procedure, abridged:
as §3
% is set by controls: 0 for no effect and ±100 for the full control effect.

For the molecule `CC1=C(C(=O)O)N2C(=O)[C@@H](N)[C@H]2SC1`, the cytotoxicity increase in assay [1] is -14.9% [at 15.8 µM]; in assay [6], -9.17% [at 15.8 µM]. Moreover, the activity change, negative = cytotoxicity in assay [2] was 1.93% [at 15.8 µM]; in assay [9], 1.57% [at 15.8 µM]. For the same molecule, in assay [3], the viability change, negative = cytotoxic was 1.32% [at 15.8 µM]. For the same molecule, in assay [4], the max response is 1.69%. Moreover, the activity change in [5] was -5.37% [at 15.8 µM, active compounds read high]. Besides, in assay [7], the activity change, negative = cytotoxic is 1.22% [at 15.8 µM]. Besides, the cytotoxicity in [8] was -8.35% [at 15.8 µM].

`ClCCCN1CCN(c2cccc(Cl)c2)CC1`: the Potency result in assay [1], in assay [2], in assay [3], in assay [5], in assay [6] and in assay [7] was “inactive” in each case. The Potency entry in [8] and in [10] was “inactive” each time. Besides, in assay [4], the max response was -25.9%. In addition, the outcome in [9] was inactive.

Take `O=NN1CCN(N=O)CC1`: the Potency entry in [1], in assay [2], in assay [3], in assay [5], in [6] and in assay [7] was “inactive” each time. The Potency result in assay [8] and in assay [10] was “inactive” in each case. For the same molecule, the max response in assay [4] is -6.3%. In addition, the result in assay [9] was inactive.

For `ClC(Cl)Br`, the Potency entry in assay [1], in [2], in assay [3], in assay [5], in [6] and in assay [7] was “inactive” in each case. Moreover, the Potency entry in assay [8] and in assay [10] was “inactive” in each case. The max response in assay [4] is 8.21%. Moreover, the molecule was called inactive in assay [9].

As for `CCOc1nc(C(Cl)(Cl)Cl)ns1`, the Potency result in [1], in [2], in assay [3], in assay [5], in [6] and in [7] was “inactive” each time. Further, the Potency result in assay [8] and in assay [10] was “inactive” each time. Moreover, in assay [4], the max response is 3%. Also, the result in assay [9] was inactive.

`O=C(O)c1cccc(Cl)c1`: the Potency entry in [1], in [2], in assay [3], in [5], in assay [6] and in assay [7] was “inactive” throughout. Further, the Potency result in assay [8] and in [10] was “inactive” throughout. Also, in [4], the max response is 4.06%. In addition, in assay [9], the molecule was classed as inactive.

Regarding `CCS(=O)(=O)CCSP(=O)(OC)OC`, the Potency entry in assay [1], in assay [2], in [3], in assay [5], in [6] and in assay [7] was “inactive” throughout. The Potency entry in assay [8] and in assay [10] was “inactive” throughout. Besides, in [4], the max response was 10.4%. Also, in [9], the result was inactive.

With `COCC(=O)N(c1c(C)cccc1C)N1CCOC1=O`, the Potency entry in assay [1], in assay [2], in [3], in assay [5], in assay [6] and in [7] was “inactive” in each case. Moreover, the Potency entry in [8] and in assay [10] was “inactive” throughout. In addition, the max response in assay [4] is 0.893%. In [9], the outcome was inactive.

Regarding `CNC(=O)Oc1c(C(C)(C)C)cc(C)cc1C(C)(C)C`, the Potency result in [1], in assay [2], in assay [3], in [5], in [6] and in assay [7] was “inactive” throughout. Moreover, the Potency entry in assay [8] and in assay [10] was “inactive” throughout. Also, the max response in assay [4] is -2.73%. Further, in assay [9], the outcome was inactive.

For `CC(=O)Nc1cc([As](=O)(O)O)ccc1O`, the Potency result in [1], in assay [2], in [3], in assay [5], in [6] and in [7] was “inactive” throughout. For the same molecule, the Potency entry in assay [8] was “inactive”. Besides, the max response in assay [4] is -9.14%. The call in [9] was inactive.

For the molecule `CCCSP(=O)(OCC)Oc1ccc(Br)cc1Cl` (stereo not given), the Potency entry in assay [1], in [2], in assay [3], in assay [5], in [6] and in assay [7] was “inactive” throughout. Besides, the Potency result in assay [8] and in assay [10] was “inactive” throughout. In assay [4], the max response is -3.49%. For the same molecule, the molecule was called inactive in assay [9].

With `CNNC`, the Potency entry in [1], in assay [2], in assay [3], in assay [5], in assay [6] and in assay [7] was “inactive” in each case. Moreover, the Potency entry in assay [8] and in assay [10] was “inactive” throughout. Besides, the max response in assay [4] was -7.62%. Further, in assay [9], the molecule was called inactive.

Turning to `N#CCNCC#N`, the Potency result in [1], in [2], in assay [3], in assay [5], in assay [6] and in [7] was “inactive” throughout. Moreover, the Potency entry in assay [8] and in assay [10] was “inactive” in each case. Besides, the max response in assay [4] was 3.83%. Moreover, the call in assay [9] was inactive.

Take `CNC(=O)N(C)c1nc2ccccc2s1`: the Potency entry in assay [1], in [2], in assay [3], in assay [5], in assay [6] and in [7] was “inactive” in each case. In addition, the Potency entry in assay [8] and in assay [10] was “inactive” each time. Also, the max response in [4] was -18.7%. For the same molecule, the molecule was classed as inactive in assay [9].

As for `c1cc[c]([Hg][c]2ccccc2)cc1`, the Potency in [1] is 34.7 µM (active); in assay [2] it was 34.7 µM (active); in [4] it was 24.5 µM (active); in assay [5], 43.6 µM (active); in [8], 43.6 µM (active); in assay [10], 49 µM (active). Besides, the Potency result in assay [3], in [6] and in assay [7] was “inactive” each time. In assay [9], the molecule was classed as inactive.

`CCOP(=O)(OCC)OP(=O)(OCC)OCC`: the Potency entry in assay [1], in assay [2], in assay [3], in assay [5], in assay [6] and in [7] was “inactive” in each case. Further, the Potency result in assay [8] is “inactive”. In addition, the max response in assay [4] was 5.24%. For the same molecule, in assay [9], the result was inactive.

Regarding `Clc1cccc(N2CCNCC2)c1`, the Potency result in [1], in [2], in assay [3], in assay [5], in assay [6] and in assay [7] was “inactive” throughout. For the same molecule, the Potency entry in [8] and in assay [10] was “inactive” throughout. Also, in [4], the max response was 8.54%. Moreover, in assay [9], the call was inactive.

Turning to `C=CC1CC=CCC1` (stereo not given), the Potency entry in assay [1], in assay [2], in [3], in [5], in [6] and in assay [7] was “inactive” each time. The Potency result in assay [8] and in assay [10] was “inactive” in each case. In addition, the max response in assay [4] was 3.23%. Moreover, the outcome in [9] was inactive.

As for `Fc1cc(Br)ccc1CBr`, the Potency result in [1], in [2], in [3], in [5], in assay [6] and in assay [7] was “inactive” each time. The Potency entry in [8] and in assay [10] was “inactive” in each case. For the same molecule, the max response in assay [4] was -0.0441%. Moreover, the outcome in assay [9] was inactive.

As to `O=[N+]([O-])c1cc(Cl)c(Cl)c(Cl)c1`, the Potency in assay [1] and in assay [5] was 21.7 µM (active) each time. Also, the Potency result in [2], in [3], in assay [6], in assay [7] and in assay [8] was “inactive” in each case. Besides, the max response in [4] was 5.08%. The outcome in assay [9] was inactive.

Turning to `O=CNC(N1CCN(C(NC=O)C(Cl)(Cl)Cl)CC1)C(Cl)(Cl)Cl` (stereo not given), the Potency result in [1], in assay [2], in assay [3], in assay [5], in assay [6] and in [7] was “inactive” in each case. Moreover, the Potency entry in assay [8] and in assay [10] was “inactive” throughout. The max response in [4] is -2.73%. The molecule was called inactive in assay [9].

`CCC1(c2ccccc2)C(=O)N=C(O)NC1=O` (stereo not given): the Potency result in assay [1], in assay [2], in [3], in [5], in [6] and in [7] was “inactive” throughout. The Potency entry in assay [8] and in assay [10] was “inactive” each time. Moreover, the max response in [4] was 9.07%. In addition, in [9], the call was inactive.

On to `c1cc2c(c(N3CCNCC3)c1)OCCO2`, for which the Potency entry in [1], in assay [2], in assay [3], in [5], in [6] and in assay [7] was “inactive” in each case. Moreover, the Potency result in assay [8] is “inactive”. The max response in assay [4] is -2.14%. In addition, in assay [9], the call was inactive.
